Screens from PubChem BioAssay.
Shown are actives, neighbours in structure and some others; about 11% of the full set was active somewhere.
HPGD inh – HPGD (human) dehydrogenase inhibition; P15428; Potency, µM, hits mostly inhibitors; AID 894; 150,000 compounds, 4.3% hits; purified HPGD, NADH fluorescence kinetic, PGE2 substrate
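20 nM HPGD preincubated 15 min at room temperature with compound in 50 mM Tris-HCl pH 8, 0.01% Tween 20. Started with 1 mM NAD+ and 30 uM prostaglandin E2; NADH fluorescence (360/450 nm) read 5 times over 30-s intervals, last minus first.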
ALDH1A1 block – inhibitors of human aldehyde dehydrogenase 1A1; Purified ALDH1A1, NADH fluorescence, propionaldehyde substrate; Potency, µM (doses to about 75.3 µM), actives largely listed as inhibitors; 220,000 compounds, 7.3% hits; AID 1030
Target sequence (P00352 whole entry, looked up): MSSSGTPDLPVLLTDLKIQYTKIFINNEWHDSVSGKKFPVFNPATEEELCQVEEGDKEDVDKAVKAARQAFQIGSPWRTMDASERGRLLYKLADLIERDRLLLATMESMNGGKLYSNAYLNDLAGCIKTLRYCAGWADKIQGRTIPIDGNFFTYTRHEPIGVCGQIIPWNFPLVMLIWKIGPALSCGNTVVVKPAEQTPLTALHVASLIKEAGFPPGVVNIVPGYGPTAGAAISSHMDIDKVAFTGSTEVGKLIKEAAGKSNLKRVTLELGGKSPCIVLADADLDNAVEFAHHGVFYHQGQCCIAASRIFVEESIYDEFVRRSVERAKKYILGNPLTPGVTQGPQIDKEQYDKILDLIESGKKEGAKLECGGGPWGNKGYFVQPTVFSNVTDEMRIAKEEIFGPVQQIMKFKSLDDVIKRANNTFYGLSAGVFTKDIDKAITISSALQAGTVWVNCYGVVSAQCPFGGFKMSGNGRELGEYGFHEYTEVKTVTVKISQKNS
PNC assembly inh – perinucleolar compartment assembly inhibition | PC3M PTB-GFP, PNC prevalence imaging, 16 h; stronger effect = lower value | activity change (PNC), negative = inhibition, % at 10 µM | 140,000 compounds, 3.1% hits | AID 2417;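 active means readout at or below -70, meaning at least 70% loss of cells showing the perinucleolar compartment, a nuclear body marking cancer cells; inconclusive means readout between -30 and a set limit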
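Compounds are pinned in duplicate onto adhered PC3M cells stably expressing GFP-tagged PTB and incubated 16 h at 37 C. Cells are then fixed, nuclei stained with Hoechst, and PNC-positive cells counted.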
IMPase Li inh – cell-permeable IMPase inhibitors with lithium potentiation; CHO-M1 cells, IP1 TR-FRET (IP-One), carbachol + lithium; Potency, µM (titrated, usually from 59.4 µM), usual class: inhibitors; 210,000 compounds, 0.35% hits; active means well fitted inhibition curve with a large enough effect; inconclusive means small, poorly fitted or top-dose-only effect; inactive means no such curve, though single readings can be large or run the other way;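 further: IP1 builds up when IMPase is blocked and the TR-FRET signal falls; nearly all actives have a fitted effect of over 50% in size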
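CHO cells stably expressing M1 receptor (2000/well, cultured 16–30 h) treated 30 min at 37C with compound plus low lithium. Cytosolic IP1 by TR-FRET (665/620 ratio and 620 channel) after 10 min lysis; AC50 by Hill fit.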
IMPase cell inh – cell-permeable inhibitors of inositol monophosphatase (IMPase); P97697; CHO-M1 cells, IP1 accumulation, HTRF TR-FRET ratio; inhibition (IP1 accumulation), % at 46.1 µM; 120,000 tested, under 10 active; active means well fitted curve in the direction sought with a large enough effect in the signal ratio, not every such curve was filed as active; inconclusive means small, poorly fitted or top-dose-only effect, or a change in a side signal; inactive means no such curve, though single readings can be large or run the other way; the % refers to the signal ratio;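 further: cells stimulated with carbachol in lithium chloride buffer; higher means more IMPase inhibition seen as more IP1 and lower FRET ratio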
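CHO-M1, 2000 cells/well, cultured 16–30 h; cpd up to 46 uM; carbachol (50 uM solution, stimulation buffer w/ 50 mM LiCl, pH 7.4), 30 min 37C; IP-One TR-FRET, 10 min RT; Ex 320/Em 665, 620; Hill-fit AC50.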
Numbers stand for hits; [ ] = dose if it differs, or a comment. Unless noted, the call rests on the fitted dose curve; in most records, active means well fitted inhibition curve with a large enough effect (not every such curve was filed as active); inconclusive means small, poorly fitted or top-dose-only effect, or another doubt; inactive means no such curve, though single readings can be large or run the other way.

Screening COC(=O)c1c(NC(=O)c2ccco2)sc(C(=O)N2CCCC2)c1C returned HPGD inh 18µM, ALDH1A1 block 14µM, PNC assembly inh inactive, IMPase Li inh inactive and IMPase cell inh inactive.
Screening O=c1c(Cl)c(Cl)cnn1Cc1ccccc1Cl returned HPGD inh inactive, ALDH1A1 block inactive, PNC assembly inh inconclusive and IMPase Li inh inactive.
Cn1c(=O)c(-c2cccc(C#N)c2)nc2cnc(Oc3ccccc3)nc21 was read as ALDH1A1 block inconclusive and IMPase Li inh inactive.
Screening CCOC(=O)Cc1ccc(NCc2ccc(Cl)cc2)cc1 returned ALDH1A1 block inactive and IMPase Li inh inactive.
Screening Cc1ccc2[nH]c3c(c2c1)CN(C(=O)CN1CC(C)OC(C)C1)CC3 (configuration not stated) returned HPGD inh inactive, ALDH1A1 block 11µM, PNC assembly inh inconclusive, IMPase Li inh inactive and IMPase cell inh inactive.
Cc1ccc(-c2nc3cccnc3o2)cc1NC(=O)COc1ccc(C(C)(C)C)cc1 was read as HPGD inh inconclusive, ALDH1A1 block inconclusive, PNC assembly inh inactive, IMPase Li inh inactive and IMPase cell inh inactive.
Cc1nnc(SCC(=O)N2CCN(C(=O)c3ccco3)CC2)n1-c1ccccc1 was read as ALDH1A1 block 28µM and IMPase Li inh inactive.
`COc1cc(/C=N/NC(N)=O)cc([N+](=O)[O-])c1O` gave ALDH1A1 block inactive and IMPase Li inh inactive.
CC(C)(C)c1ccc(C(=O)CC(Sc2ccc(Cl)cc2)C(=O)O)cc1 (configuration not stated) was read as ALDH1A1 block 2.51µM and IMPase Li inh inactive.
`CC(C)[C@@H](CC(=O)N[C@@H]1CCCC[C@H]1C(=O)N[C@H](CC(=O)N[C@@H](CCC(=O)O)CC(=O)O)Cc1c[nH]c2ccccc12)NC(=O)C[C@H](CO)NC(=O)[C@@H]1CCCC[C@H]1N` gave HPGD inh inactive, ALDH1A1 block inactive and IMPase Li inh inactive.
O=C(c1ccccc1Cl)N1CCC(c2nc3c(nnn3Cc3ccco3)c(=O)[nH]2)CC1 was read as HPGD inh 14µM, ALDH1A1 block 28µM, PNC assembly inh inactive, IMPase Li inh inactive and IMPase cell inh inactive.
Screening COCC#Cc1ccc(C2C(C)CCC3C(=O)N4C(CCC(C)C4c4ccc(C#CCOC)cc4)C(=O)N32)cc1 (configuration not stated) returned ALDH1A1 block inactive[13.5 µM].
CC(C)n1cc(/C=C2/NC(=O)N(c3cccc(Cl)c3)C2=O)c2ccccc21 was read as HPGD inh inactive, ALDH1A1 block inconclusive, PNC assembly inh -100.0, IMPase Li inh inactive and IMPase cell inh inactive.
`Cc1ccc(C(=O)N/C(=C/c2cn(-c3ccccc3)nc2-c2ccccc2)C(=O)O)cc1` gave ALDH1A1 block 11µM and IMPase Li inh inactive.
`O=S(=O)(c1ccc(Oc2ccc(Br)cc2)cc1)N1CCOCC1` gave HPGD inh inactive, ALDH1A1 block inactive, PNC assembly inh inactive, IMPase Li inh inactive and IMPase cell inh inactive.
For COc1cc(C(=S)N2CCCCC2)ccc1OCC(=O)N1CCCC1 the results were HPGD inh inactive, ALDH1A1 block 22µM, PNC assembly inh inconclusive, IMPase Li inh inactive and IMPase cell inh inactive.
Screening COC(=O)NNC(=S)NCc1ccccc1 returned HPGD inh inactive, ALDH1A1 block inconclusive, PNC assembly inh inconclusive and IMPase Li inh inactive.
Screening COc1ccccc1CNC(=O)CN(CCc1ccccc1)S(C)(=O)=O returned ALDH1A1 block inactive and IMPase Li inh inactive.
Screening COc1ccc(-c2cc(OC)c3c(C)oc(C)c3c(=O)c2)cc1OC returned HPGD inh 28µM, ALDH1A1 block 11µM, PNC assembly inh inactive, IMPase Li inh inactive and IMPase cell inh inactive.
Screening CC(=O)c1ccc(N2CCN(C(=O)c3ccc(NC(=O)C4CCCO4)cc3)CC2)cc1 (configuration not stated) returned HPGD inh 25µM, ALDH1A1 block inactive, PNC assembly inh inactive, IMPase Li inh inactive and IMPase cell inh inactive.
Screening COc1ccccc1CNC(=O)c1cccc(-c2ccccc2OC)n1 returned HPGD inh 7.9µM, ALDH1A1 block 32µM and IMPase Li inh inactive.
For Cc1nc(C(F)(F)F)c(C(=O)N/N=C(\N)c2cccnc2)s1 the results were ALDH1A1 block inactive and IMPase Li inh inactive.
For CCOc1ccc(NC(=O)COC(=O)CCCc2c[nH]c3ccccc23)cc1 the results were HPGD inh inactive, ALDH1A1 block 15.8µM, PNC assembly inh inactive, IMPase Li inh inactive and IMPase cell inh inactive.
COC(=O)CSc1n[nH]c(-c2ccncc2)n1 was read as HPGD inh inactive, ALDH1A1 block inactive, PNC assembly inh inactive, IMPase Li inh inactive and IMPase cell inh inactive.
Screening CCOc1ccc(N2C(=O)CC(SC(=NC)Nc3ccc(F)cc3)C2=O)cc1 (configuration not stated) returned HPGD inh inactive, ALDH1A1 block inactive, PNC assembly inh -100.0, IMPase Li inh inactive and IMPase cell inh inactive.
`N#Cc1cc2c(nc1SCc1cccnc1)CCCC2` gave HPGD inh 13µM, ALDH1A1 block inconclusive, PNC assembly inh inconclusive, IMPase Li inh inconclusive and IMPase cell inh inactive.
For CCOC(=O)N1CCC(NC(=O)C2CCCN(C(=O)c3cc4sccc4n3C)C2)CC1 (configuration not stated) the results were HPGD inh inactive, ALDH1A1 block inconclusive, PNC assembly inh inactive, IMPase Li inh inactive and IMPase cell inh inactive.
N=C1c2ccccc2CN1NC(=O)c1cccc(S(=O)(=O)N2CCCC2)c1 was read as ALDH1A1 block inactive, PNC assembly inh inactive and IMPase cell inh inactive.
CC(C)CCNC(=O)c1nnc(Cc2ccc(Cl)cc2)o1 was read as HPGD inh inactive, ALDH1A1 block inactive, PNC assembly inh -110.3, IMPase Li inh inactive and IMPase cell inh inactive.
`Cc1ccccc1C(=O)/C=C1\NC(=O)CS1` gave HPGD inh 15.8µM, ALDH1A1 block 25.1µM, PNC assembly inh inactive, IMPase Li inh inactive and IMPase cell inh inactive.
Screening CCc1ccc(S(=O)(=O)Nc2cc(SCC(=O)O)c(O)c3ccccc23)cc1 returned ALDH1A1 block 14µM and IMPase Li inh inactive.
`Cc1ccc(-c2nc(Nc3cccc(C)c3)sc2CC(=O)O)cc1` gave ALDH1A1 block inconclusive and IMPase Li inh inactive.
Screening COc1ccc(OC)c(Nc2nc3ccccc3nc2-n2nc(C)cc2C)c1 returned IMPase cell inh inactive.
`O=C1C=C(N2CCCCCC2)C2(CCCCC2)O1` gave ALDH1A1 block 8.9µM and IMPase Li inh inactive.
Screening Cc1ccccc1CNC(=O)c1ccc(Cl)c([N+](=O)[O-])c1 returned HPGD inh inactive, ALDH1A1 block inconclusive, PNC assembly inh inactive and IMPase Li inh inactive.
